# Cycloheximide cs: Cycloheximide Counterscreen for Small Molecule Inhibitors of Shiga Toxin; cell reporter, cycloheximide protein synthesis inhibition counterscreen; max response, %; 300,000 tested, 12% active; AID 2314, 2010; in the data active means max response mostly above about 13%, no sharp cut-off; inactive means mostly below about 14%; further: read at 38.3 µM for the half of the compounds with a filed dose; 0% is about no effect
# NS1 inh: qHTS Assay for Inhibitors of Influenza NS1 Protein Function. Potency, µM (doses to about 46.1 µM), for inactives: at the highest dose activity, positive = more growth. 270,000 tested, 0.4% active; further: potency means the concentration at half of the fitted maximal effect; actives are rising curves; nearly all actives have a fitted effect of over 50% in size
#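 Growth recovery, yeast-based: influenza A NS1 expressed in S. cerevisiae causes slow growth, and suppressors are detected by OD600. The parent strain without NS1 is used as positive control.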
# SARS PLP yeast: qHTS of Yeast-based Assay for SARS-CoV PLP. S. cerevisiae expressing SARS-CoV PLpro, growth rescue. Potency, µM (doses to about 32.9 µM), without a hit: at the top dose activity, positive = growth rescue, most hits filed as activators. 330,000 tested, 0.19% active; further: potency means the concentration at half of the fitted maximal effect; 0% is about no effect; nearly all actives have a fitted effect of over 55% in size
# Shiga toxin inh: A qHTS for Small Molecule Inhibitors of Shiga Toxin; Vero cells, Shiga toxin protein synthesis inhibition reporter; inhibition, % at 38.7 µM; 290,000 tested, 9.2% active; AID 2315, 2010; in the data active means inhibition mostly above about 28%, no sharp cut-off; inactive means mostly below about 43%; further: 0% is about no effect
# Starred values were filed as active, the others as inactive; ? = inconclusive; · = no result given; + = active, no number. This is a sample that favours compounds with a hit; in the whole collection about 12% have one here. Unless noted, the call rests on the fitted dose curve.
SMILES,Cycloheximide cs,NS1 inh,SARS PLP yeast,Shiga toxin inh
CC1CCc2sc(C(=O)NC(C)C3CCCO3)cc2C1 (stereo not drawn),40*,10%,-3%,88*
Cc1csc(NC(=O)CCn2c(=O)sc3ccccc32)n1,4,-8%,13%,18
CN(C)c1ccc(-n2cccc2/C=C/[N+](=O)[O-])cc1,-6,·,-15%,-15
CCNc1nc(SCC(=O)Nc2ccc(Cl)c(Cl)c2)nc(N2CCOCC2)n1,9,9%,-1%,25
COc1cccc(N=CC=C2OC(C)(C)C(C)(C)O2)c1,49*,·,2%,87*
COC(=O)[C@@H]1[C@@H]2C[C@H]3c4[nH]c5ccccc5c4CCN3C[C@@H]2CC[C@@H]1O,·,-3%,·,·
CCN(CC)CCNC(=O)Cn1cnc2sc(C)c(S(=O)(=O)N3CC(C)CC(C)C3)c2c1=O (stereo not drawn),-3,-15%,-3%,13
O=[N+]([O-])c1ccc(N2CCN(c3ccccc3O)CC2)c(Cl)c1,48*,?,-30%,133*
Cc1ccc(CCC(=O)Nc2ccccc2F)s1,32*,-7%,-2%,93*
O=c1cc(N2CCN(c3ccc(F)cc3)CC2)[nH]c(=O)n1C1CCCCC1,-2,3%,-11%,-21
O=C(NCc1nc2ccccc2[nH]1)C1=C[C@@H](c2ccccc2)C[C@@H](OCc2ccc(CO)cc2)O1,6,-4%,-1%,4
COc1ccc(-c2nc(N3CCN(S(=O)(=O)c4ccc(F)cc4)CC3)c3ccccc3n2)cc1,16,·,·,37
Fc1ccc(-c2csc(N3CCSCC3)n2)cc1,32*,·,-1%,98*
CC(=O)Nc1ccc(C(=O)OCC(=O)/C(C#N)=C(\C)N)cc1,25*,10%,1%,16
N#C/C(=C\c1cccs1)C(=O)NCC1CCCO1 (stereo not drawn),25*,-6%,1%,80*
COc1ccc(C2N=C(c3ccccc3)NC(c3ccccc3)=N2)cc1,-3,-1%,8%,-1
COc1ccc([C@@H]2[C@@H]3C(=O)N(C(C)(C)C)C(=O)[C@@H]3[C@]3(Cc4ccc(Cl)cc4)C(=O)N(c4cccc(F)c4)C(=O)N23)cc1,·,·,7%,·
CCOC(=O)c1sc(NC(=O)CN(CC(C)C)CC(C)C)c(C(=O)OCC)c1C,-3,?,-2%,-24
Clc1cccc(Cl)c1Cn1cnc2c(NCc3ccco3)ncnc21,-6,-15%,17%,-19
O=C1c2ccccc2NC(c2ccccc2O)N1O (stereo not drawn),-2,-3%,5%,-10
Cc1cc2[nH]c3ccccc3c2c(C)n1,36*,3%,2%,37*
N#C/C(=C\c1ccccc1C(=O)O)c1nc2ccccc2[nH]1,17*,4%,1%,49*
COc1cc(C2N=C(c3ccccc3)NO2)cc(Br)c1O (stereo not drawn),10*,-26%,-10%,19
CCc1[nH]nc(C(=O)N/N=C/c2ccncc2)c1C,24*,7%,4%,50*
Cn1c2ccccc2c(=O)c2ccc(NCCc3cccs3)cc21,·,·,3%,·
SMILES,Cycloheximide cs,NS1 inh,SARS PLP yeast,Shiga toxin inh
Cc1oc2c(C)c3oc(=O)c(CCC(=O)NCCN4CCOCC4)c(C)c3cc2c1C,-1,14%,3%,-10
O=C(Nc1ccc2ccccc2c1)c1ccc(Cl)cc1,41*,13%,13%,68*
CN(CC(=O)Nc1ccccc1Br)C(=O)CNC(=O)Cc1cccc2ccccc12,-2,-15%,-4%,-24
Oc1ccc2ccccc2c1CNc1cnc2ccccc2c1,29*,4%,-15%,92*
Cc1ccc(CNS(=O)(=O)c2ccc(-n3cnnn3)c(C)c2)cc1,-10,-3%,4%,19
Cn1c(=N)n(CC(=O)c2ccccc2)c2ccccc21,23*,1%,-1%,24
Cc1cccc(-c2nnn(CC/C(N)=N/O)n2)c1,23*,-11%,2%,+
O=C(N/N=C/c1ccc(O)cc1)c1cc(-c2ccc3c(c2)OCO3)n[nH]1,9,20%,-10%,33
O=C(NNc1nc2ccccc2s1)C1CC1,15,0%,4%,28
CC(=O)c1ccc(NS(=O)(=O)c2ccc(N)cc2)cc1,28*,12%,1%,50*
CC(C)(C)NC(=O)c1ccccc1NC(=O)c1ccc2c(c1)OCO2,-4,-3%,0%,-19
COc1ccc(OC)c(-c2nnc3n2N=C(c2c(OC)cccc2OC)CS3)c1,1,·,·,-5
Cc1cccn2cc(CSc3ccccc3N)nc12,31*,-3%,9%,59
O=c1[nH]c(=O)c2ncc(-c3ccc(Cl)cc3)nc2[nH]1,-4,·,1%,2
N=C1/C(=C\c2ccc(-c3cccc(C(=O)O)c3)o2)C(=O)N=C2SC=C(c3ccccc3)N12,26*,9%,0%,56*
O=C(/C=C/c1ccccc1)NCc1ccco1,30*,-2%,-1%,69*
Cc1nnc(SCC(=O)Nc2sc3c(c2C#N)CCCCC3)n1N,20*,-1%,-4%,51*
CC(=O)c1ccc2noc(-c3ccc(Cl)cc3)c2c1,-3,·,-2%,15
CCC1Oc2ccccc2N(CC(=O)Nc2ccc3c(c2)OCCO3)C1=O (stereo not drawn),17*,-3%,1%,94*
N#Cc1nc(-c2ccc(F)cc2)oc1NCc1cccc2c1OCO2,34*,-2%,0%,46
CCCC(=O)Nc1ccc(-c2csc(-c3cccnc3)n2)cc1,11,-18%,-3%,44
CC1(C)C(C=C(Cl)Cl)C1C(=O)Nc1ccc([N+](=O)[O-])cc1 (stereo not drawn),-1,-57%,-89%,-6
Cc1ccc(Nc2nnc(SCC(=O)NC3CCCc4ccccc43)s2)cc1 (stereo not drawn),0,10%,7%,4
CC(C)c1ccc(Nc2nc(CC(=O)O)cs2)cc1,49*,·,1%,108*
COc1cc(CCC(=O)Nc2ccc(Br)c(C(F)(F)F)c2)cc(OC)c1OC,0,-19%,-3%,-7
SMILES,Cycloheximide cs,NS1 inh,SARS PLP yeast,Shiga toxin inh
c1ccc2c(NC3=NCCS3)cccc2c1,7,-70%,1%,31
Cc1cc(OCC(=O)NC2CCCCC2)ccc1Cl,30*,-10%,22%,67*
O=S(=O)(Nc1ccc2c(c1)OCCO2)c1cccc2nsnc12,49*,2%,2%,77*
Cc1ccc(N2CCN(c3ccc(C)cc3)C(CC(=O)O)C2=O)cc1 (stereo not drawn),9.2*,16%,-1%,4
O=C(OC(c1ccccc1)c1nccc2ccccc12)c1cccc([N+](=O)[O-])c1 (stereo not drawn),32*,14%,-79%,35
Cc1cc(=O)oc2cc(OCC(=O)c3ccccc3)ccc12,17*,-4%,-1%,20
COc1ccc(C(=O)CSc2nnc(CC(=O)Nc3ccccc3OC)n2C)cc1,-4,·,1%,-4
O=C(NC(=S)NCCO)c1sc2ccccc2c1Cl,51*,-1%,0%,111*
Cc1ccc(NC2=NCC(=O)N2Cc2ccc3c(c2)OCO3)c(C)c1,-3,-11%,-3%,0
Cc1ccc(/C(N)=N/OC(=O)c2ccc(C)cc2Cl)cc1,80*,-70%,-86%,26*
CCOCCOC(=O)c1[nH]c2c(c1C)C(=O)CC(c1ccc(N(C)C)cc1)C2 (stereo not drawn),7,-12%,-3%,18
Cc1ccc(NC(=O)c2nc[nH]c2C(=O)N2CCN(c3ccccc3)CC2)cc1,-4,-1%,0%,-6
